We go through 45 compounds from paper PMC4336329 (PLoS ONE, 2015).

Screen size: about 310,000 compounds; about 14,000 (4.5%) showed an effect of 50% or more. Effects have a minus sign here. This is one part of a sample in which strong results are shown more often than they occur.
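Also: peak tail current of the secondary pulse compared with the same well before compound.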

human ether-à-go-go-related gene (hERG) potassium channel, sequence (Q12809 whole entry, looked up): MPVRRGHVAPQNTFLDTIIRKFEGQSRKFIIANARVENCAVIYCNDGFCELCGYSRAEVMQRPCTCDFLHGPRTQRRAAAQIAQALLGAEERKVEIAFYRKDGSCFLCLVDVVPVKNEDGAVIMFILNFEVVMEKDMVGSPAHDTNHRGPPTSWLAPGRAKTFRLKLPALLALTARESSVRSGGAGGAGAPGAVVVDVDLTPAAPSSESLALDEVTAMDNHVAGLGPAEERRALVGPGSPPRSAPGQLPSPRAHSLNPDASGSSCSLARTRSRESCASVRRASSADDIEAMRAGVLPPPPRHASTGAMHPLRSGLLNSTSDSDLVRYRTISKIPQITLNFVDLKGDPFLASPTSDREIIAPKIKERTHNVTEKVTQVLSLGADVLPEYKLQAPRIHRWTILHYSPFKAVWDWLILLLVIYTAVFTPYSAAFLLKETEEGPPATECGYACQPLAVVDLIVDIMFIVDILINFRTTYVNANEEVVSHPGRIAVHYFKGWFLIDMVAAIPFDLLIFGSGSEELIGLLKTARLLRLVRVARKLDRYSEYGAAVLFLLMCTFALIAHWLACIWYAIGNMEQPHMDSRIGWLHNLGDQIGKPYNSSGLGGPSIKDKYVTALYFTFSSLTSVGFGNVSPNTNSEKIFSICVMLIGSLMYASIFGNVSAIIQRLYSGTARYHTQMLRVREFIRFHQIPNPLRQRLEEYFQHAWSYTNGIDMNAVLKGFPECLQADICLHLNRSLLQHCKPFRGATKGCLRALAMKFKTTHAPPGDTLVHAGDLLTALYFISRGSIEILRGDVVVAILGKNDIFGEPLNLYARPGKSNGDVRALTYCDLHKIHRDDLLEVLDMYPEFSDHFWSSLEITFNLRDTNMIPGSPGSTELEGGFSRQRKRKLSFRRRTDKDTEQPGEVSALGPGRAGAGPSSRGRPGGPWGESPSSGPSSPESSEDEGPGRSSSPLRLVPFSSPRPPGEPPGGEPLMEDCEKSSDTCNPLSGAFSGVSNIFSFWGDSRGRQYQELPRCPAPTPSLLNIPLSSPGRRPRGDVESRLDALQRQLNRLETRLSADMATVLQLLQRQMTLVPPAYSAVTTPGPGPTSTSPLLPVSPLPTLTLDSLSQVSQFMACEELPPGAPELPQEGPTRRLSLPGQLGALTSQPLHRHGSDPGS

The assay concerns the target human ether-à-go-go-related gene (hERG) potassium channel (human, UniProt Q12809). The experiment in a line: primary screen, population patch clamp on CHO cells stably expressing hERG; higher = less effect of the substance.
As to `CCOc1ccc2nc(N(CCN(CC)CC)C(=O)c3ccc([N+](=O)[O-])cc3)sc2c1.Cl`, the “hERG current change (%, negative = inhibition) at 10uM” value is given as -65.7%.

For the compound `O=S(=O)(c1ccc(Cl)cc1)N1CCN(c2ccccn2)CC1`, the “hERG current change (%, negative = inhibition) at 10uM” value was -4.62%.

For `O=C(/C=C/c1ccccc1)Nc1nnc(SCC(=O)c2ccc3ccccc3c2)s1`, the “hERG current change (%, negative = inhibition) at 10uM” value amounted to 4.75%.

With `CCOc1ccc(CN2CCN(Cc3cccc4c3OCO4)CC2CCO)cc1` (stereo not drawn), the “hERG current change (%, negative = inhibition) at 10uM” value is reported as -77.4%.

Regarding `COc1ccccc1CC(=O)Nc1ccc(S(=O)(=O)N2CC(C)CC(C)C2)cc1` (stereo not drawn), the “hERG current change (%, negative = inhibition) at 10uM” value is recorded as -7.25%.

Regarding `Cc1c(C=O)c2ccccc2n1Cc1ccccc1`, the “hERG current change (%, negative = inhibition) at 10uM” value is recorded as -2.16%.

`O=C(OCC(=O)c1ccc([N+](=O)[O-])cc1)/C(=C\c1ccc(Cl)cc1)NC(=O)c1ccccc1`: the “hERG current change (%, negative = inhibition) at 10uM” value was -64.4%.

For `O=C(NCc1ccco1)C1CCN(C(=O)c2cc3sccc3n2Cc2ccc(F)cc2)CC1`, the “hERG current change (%, negative = inhibition) at 10uM” value is on record as -68.5%.

In the case of `CCn1cc(C(=O)O)c(=O)c2cc(F)c(N/N=C/c3ccccc3[N+](=O)[O-])cc21`, the “hERG current change (%, negative = inhibition) at 10uM” value was -51.2%.

Turning to `CC1=CC(C)(C)N(C(=O)C(C)N2C(=O)c3ccccc3C2=O)c2ccc(C)cc21` (stereo not drawn), the “hERG current change (%, negative = inhibition) at 10uM” value was 2.88%.

As to `O=C1N(Cc2cccc(Cl)c2)C[C@@H]2C[C@@H](c3ccc4nonc4c3)N3CCC[C@@]123`, the “hERG current change (%, negative = inhibition) at 10uM” value was -55.1%.

With `Cc1cc2oc(=O)cc(CN3CCN(Cc4ccc5c(c4)OCO5)CC3)c2cc1C`, the “hERG current change (%, negative = inhibition) at 10uM” value was -17.2%.

With `CCN1CCN(c2ccc(S(=O)(=O)N3CCOCC3)cc2NC(=O)c2ccc(Cl)cc2Cl)CC1`, the “hERG current change (%, negative = inhibition) at 10uM” value was -38.4%.

As to `CCOC(=O)c1cnc2c(OC)cccc2c1NCc1cccnc1`, the “hERG current change (%, negative = inhibition) at 10uM” value was -72.2%.

Turning to `CC(C)(O)CC[C@@H](O)[C@](C)(O)C1CC[C@@]2(O)C3=CC(=O)[C@]4(O)C[C@@H](O)[C@@H](O)C[C@]4(C)C3CC[C@]12C` (stereo partly drawn), the “hERG current change (%, negative = inhibition) at 10uM” value was 30.1%.

Take `CCCCc1ccc(NC(=O)CSc2nc(=O)n(CCCN3CCOCC3)c3c2CCC3)cc1`: the “hERG current change (%, negative = inhibition) at 10uM” value is on record as -64.5%.

In the case of `Cc1ccc(C)c(NC(=O)COC(=O)Cc2ccsc2)c1`, the “hERG current change (%, negative = inhibition) at 10uM” value was 33.1%.

Take `CCc1ccc(Nc2ccc(C(N)=O)cc2[N+](=O)[O-])cc1`: the “hERG current change (%, negative = inhibition) at 10uM” value is given as 8.56%.

For `Cc1cc(S(=O)(=O)Nc2ccc(C(=O)NCC3(N4CCCCC4)CCCCC3)cc2)ccc1F`, the “hERG current change (%, negative = inhibition) at 10uM” value is given as -66.4%.

`COc1ccc(S(=O)(=O)N2CCC3(CC2)OCCN3S(=O)(=O)c2ccccc2)cc1OC`: the “hERG current change (%, negative = inhibition) at 10uM” value is 0.907%.

With `COc1ccc(NC(=O)CN2CCN(c3ccccn3)CC2)cc1Cl`, the “hERG current change (%, negative = inhibition) at 10uM” value is given as -17.4%.

On to `COc1cc(NC(=O)CN2CCN(S(=O)(=O)/C=C/c3ccccc3)CC2)cc(OC)c1OC`, for which the “hERG current change (%, negative = inhibition) at 10uM” value is reported as -14.8%.

Take `O=C(N/C(=C/c1ccc(F)cc1)C(=O)N1CCCC1)c1ccccc1`: the “hERG current change (%, negative = inhibition) at 10uM” value is 19.5%.

In the case of `Nc1cccnc1S(=O)(=O)c1ccccc1`, the “hERG current change (%, negative = inhibition) at 10uM” value is 13.8%.

As for `CN(C)CCCNC(=S)Nc1ccc(Oc2ccccc2)cc1`, the “hERG current change (%, negative = inhibition) at 10uM” value is recorded as -3.24%.

Turning to `O=C(CCOc1ccccc1)Nc1ccnn1C1CCN(Cc2ccccc2)CC1`, the “hERG current change (%, negative = inhibition) at 10uM” value is -50%.

With `COc1ccc(F)cc1CN1CCN(C(=O)CCC(=O)Nc2nnc(C3CCCCC3)s2)CC1`, the “hERG current change (%, negative = inhibition) at 10uM” value is listed as -6.04%.

On to `O=C(NC1CCCN(Cc2ccc(Cl)cc2)C1)C1CCC1` (stereo not drawn), for which the “hERG current change (%, negative = inhibition) at 10uM” value is reported as -13.6%.

`CCN(CC)C(=O)/C(=C\c1ccc(Br)cc1)NC(=O)c1ccccc1OC`: the “hERG current change (%, negative = inhibition) at 10uM” value is given as -27.3%.

Take `CCN1CCSc2ccc(C(=O)Nc3ccc(NC(C)=O)cc3)cc21`: the “hERG current change (%, negative = inhibition) at 10uM” value is 1.22%.

Regarding `CCCCCCCNC(=O)C1(CC2CC(c3ccc(Cl)cc3)=NO2)CCN(C(=O)c2ccccc2)CC1` (stereo not drawn), the “hERG current change (%, negative = inhibition) at 10uM” value is recorded as -15.8%.

Consider `COc1ccc2c(=O)c(C(=O)O)c(-c3ccc4c(c3)OCO4)n(C)c2c1`, for which the “hERG current change (%, negative = inhibition) at 10uM” value was 17.2%.

Take `C=CCc1cccc(CNc2cnc3ccccc3c2)c1O`: the “hERG current change (%, negative = inhibition) at 10uM” value was -4.21%.

For `COCCCn1c(C)csc1=Nc1cccnc1`, the “hERG current change (%, negative = inhibition) at 10uM” value was 4.68%.

Take `CCOC(=O)C1(CCOC)CCN(Cc2cccc(OCc3ccccc3)c2)CC1`: the “hERG current change (%, negative = inhibition) at 10uM” value is -42.4%.

In the case of `CN1C(C(=O)NCCc2cccs2)CC2Cn3c(nc4cc(Cl)c(Cl)cc43)C21` (stereo not drawn), the “hERG current change (%, negative = inhibition) at 10uM” value was -63.6%.

On to `Cc1ccccc1-c1cc(C(=O)NCC2CC2)n(CC2CC(c3cccnc3)=NO2)n1` (stereo not drawn), for which the “hERG current change (%, negative = inhibition) at 10uM” value is on record as -20%.

`CCCn1c(-c2cccc(F)c2)nc2c1c(=O)[nH]c(=O)n2Cc1ccccc1`: the “hERG current change (%, negative = inhibition) at 10uM” value is 17.5%.

Consider `CCc1nc(N2CCC(C)CC2)c2oc3ccccc3c2n1.Cl`, for which the “hERG current change (%, negative = inhibition) at 10uM” value was 5.55%.

For `Cc1ccc(S(=O)(=O)N(C)c2ccc(C(=O)NCC3(N(C)C)CCCCC3)cc2)cc1`, the “hERG current change (%, negative = inhibition) at 10uM” value is given as -65.4%.

`CCNc1nc(NCC)nc(OCC(=O)O)n1`: the “hERG current change (%, negative = inhibition) at 10uM” value was 7.6%.

On to `COc1ccc(CCN2CCCC(CN(C)C(=O)c3ccoc3)C2)cc1` (stereo not drawn), for which the “hERG current change (%, negative = inhibition) at 10uM” value is -72.9%.

On to `CN1C(=O)CC(N2CCN(c3ccccn3)CC2)C1=O` (stereo not drawn), for which the “hERG current change (%, negative = inhibition) at 10uM” value was 1.46%.

Turning to `C=CCn1c2ccccc2c2nnc(SCCN3CCCCC3)nc21`, the “hERG current change (%, negative = inhibition) at 10uM” value is on record as -46.4%.

Take `CCCN(CCC)CC(O)Cn1cc(/C=C/C(=O)c2cccs2)c2ccccc21` (stereo not drawn): the “hERG current change (%, negative = inhibition) at 10uM” value stood at -30.7%.
